Data published in the supplement of paper PMC10849652.
The full data set covers some 8,800 targets. This sample favours those with a hit. About 0.5% of all pairs of compound and target were hits.

Tests used:
Assay in all cases: log2 fold change, soluble protein after heating vs DMSO (PISA); higher = thermal stabilisation; K562 lysate, 10 uM; active = over 0.2 and 3.5 SD of the protein, either way, in both replicates (recomputed)
[1] = compound: NCC(=O)Nc1ccc(-n2nc(C(F)(F)F)cc2-c2ccc3c(ccc4ccccc43)c2)cc1
In short: (§1)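 Thermal stability, expressed as log-two fold change relative to solvent controls, is given from duplicates. Crude K562 extract in PBS pH 7.4 with 1 mM MgCl2, at 1 mg/mL protein, was treated with 10 μM compound for 30 min and heated in aliquots for 3 min across 48°C-58°C. After pooling, adjustment to 0.5% NP-40 at 4°C and centrifugation at 21,000xg for 90 min, supernatant protein was measured by TMTpro 16plex LC-MS/MS with channel sums equalised.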

vorinostat = compound: O=C(CCCCCCC(=O)Nc1ccccc1)NO [vorinostat]
In short: as §1

silmitasertib = compound: O=C(O)c1ccc2c(c1)nc(Nc1cccc(Cl)c1)c1ccncc12 [silmitasertib]
In short: as §1

[2] = compound: O=C1NC(=O)C(c2cnc3ccccn23)=C1c1cn2c3c(cc(F)cc13)CN(C(=O)N1CCCCC1)CC2
In short: as §1

entospletinib = compound: c1cn2cc(-c3ccc4cn[nH]c4c3)nc(Nc3ccc(N4CCOCC4)cc3)c2n1 [entospletinib]
In short: as §1

Measured: log2 fold change

OPA1 isoform 2 (UniProt O60313)
Chain of UniProt O60313 (O60313 whole entry, looked up): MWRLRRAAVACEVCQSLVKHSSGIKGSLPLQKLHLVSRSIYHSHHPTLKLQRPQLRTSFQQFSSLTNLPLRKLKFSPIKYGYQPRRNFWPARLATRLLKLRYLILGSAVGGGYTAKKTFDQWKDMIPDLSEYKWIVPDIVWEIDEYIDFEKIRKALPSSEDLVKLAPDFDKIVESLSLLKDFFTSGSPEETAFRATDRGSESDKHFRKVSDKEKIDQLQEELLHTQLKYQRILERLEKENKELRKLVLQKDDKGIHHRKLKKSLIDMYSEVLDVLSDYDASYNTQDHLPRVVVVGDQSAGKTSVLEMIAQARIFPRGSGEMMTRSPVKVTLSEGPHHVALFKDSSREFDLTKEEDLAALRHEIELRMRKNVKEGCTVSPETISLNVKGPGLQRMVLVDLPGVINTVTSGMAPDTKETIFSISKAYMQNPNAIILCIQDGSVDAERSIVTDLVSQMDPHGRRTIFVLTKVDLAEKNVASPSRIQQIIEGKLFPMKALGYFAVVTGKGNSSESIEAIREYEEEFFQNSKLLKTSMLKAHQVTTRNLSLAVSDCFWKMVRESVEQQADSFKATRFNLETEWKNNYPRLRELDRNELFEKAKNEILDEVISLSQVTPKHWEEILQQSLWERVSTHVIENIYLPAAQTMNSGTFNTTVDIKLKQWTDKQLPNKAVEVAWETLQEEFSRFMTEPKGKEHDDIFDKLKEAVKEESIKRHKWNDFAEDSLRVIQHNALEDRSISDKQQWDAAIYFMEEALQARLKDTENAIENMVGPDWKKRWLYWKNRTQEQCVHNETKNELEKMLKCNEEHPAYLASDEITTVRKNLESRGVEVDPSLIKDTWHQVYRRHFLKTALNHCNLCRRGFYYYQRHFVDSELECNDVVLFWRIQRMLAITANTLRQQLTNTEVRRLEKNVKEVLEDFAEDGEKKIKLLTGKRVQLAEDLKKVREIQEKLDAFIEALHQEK
inactive: [1] 0.002 | vorinostat 0.014 | silmitasertib 0.027 | [2] 0.009 | entospletinib -0.004

NSL1 (UniProt Q96IY1)
inactive: [1] -0.012 | silmitasertib -0.022 | [2] -0.005 | entospletinib 0.03
active: vorinostat -0.528

NLRP2 (UniProt Q9NX02)
Chain of UniProt Q9NX02 (Q9NX02 whole entry, looked up): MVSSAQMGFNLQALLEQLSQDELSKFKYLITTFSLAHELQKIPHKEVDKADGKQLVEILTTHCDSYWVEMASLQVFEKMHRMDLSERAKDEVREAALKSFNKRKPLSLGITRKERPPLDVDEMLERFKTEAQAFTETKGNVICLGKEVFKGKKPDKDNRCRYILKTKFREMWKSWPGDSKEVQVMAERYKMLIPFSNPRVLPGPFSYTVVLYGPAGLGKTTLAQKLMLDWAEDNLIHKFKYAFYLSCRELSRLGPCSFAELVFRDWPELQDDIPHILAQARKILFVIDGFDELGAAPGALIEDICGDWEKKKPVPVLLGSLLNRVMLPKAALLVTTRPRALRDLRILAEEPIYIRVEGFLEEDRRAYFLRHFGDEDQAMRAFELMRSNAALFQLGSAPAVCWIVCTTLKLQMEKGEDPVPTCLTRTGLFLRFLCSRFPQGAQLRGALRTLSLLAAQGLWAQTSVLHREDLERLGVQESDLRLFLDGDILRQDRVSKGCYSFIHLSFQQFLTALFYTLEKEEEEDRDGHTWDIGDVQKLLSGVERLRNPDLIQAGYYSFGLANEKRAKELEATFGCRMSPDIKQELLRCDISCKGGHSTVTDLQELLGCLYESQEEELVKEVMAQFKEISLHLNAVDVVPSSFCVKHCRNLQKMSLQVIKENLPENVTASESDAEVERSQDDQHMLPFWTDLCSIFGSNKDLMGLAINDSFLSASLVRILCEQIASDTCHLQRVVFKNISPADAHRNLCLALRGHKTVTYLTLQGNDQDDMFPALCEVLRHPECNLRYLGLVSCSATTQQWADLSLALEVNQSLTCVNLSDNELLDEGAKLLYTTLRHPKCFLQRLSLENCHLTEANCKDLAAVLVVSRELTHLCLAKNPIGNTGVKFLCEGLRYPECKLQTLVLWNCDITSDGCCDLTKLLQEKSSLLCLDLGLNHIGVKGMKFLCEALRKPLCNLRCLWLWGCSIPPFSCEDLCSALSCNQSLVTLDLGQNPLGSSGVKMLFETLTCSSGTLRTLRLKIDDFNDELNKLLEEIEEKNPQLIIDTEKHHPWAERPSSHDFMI
active: vorinostat -0.528
inactive: [1] -0.031 | silmitasertib 0.062 | [2] -0.015 | entospletinib 0.011

NOC2L (UniProt Q9Y3T9)
inactive: [1] -0.055 | vorinostat -0.126 | silmitasertib 0.031 | [2] 0.009 | entospletinib 0.028

NOA1 (UniProt Q8NC60)
active: vorinostat -0.411
inactive: [1] 0.065 | silmitasertib 0.049 | [2] 0.048 | entospletinib -0.008

NEBL (UniProt O76041)
inactive: [1] 0.056 | vorinostat 0.207 | silmitasertib 0.052 | [2] -0.026 | entospletinib -0.018

NFAT5 isoform 5 (UniProt O94916)
inactive: [1] 0.033 | vorinostat -0.026 | silmitasertib 0.037 | [2] 0.016 | entospletinib -0.061

OSBPL6 isoform 5 (UniProt Q9BZF3)
inactive: [1] -0.082 | vorinostat -0.195 | silmitasertib 0.25 | [2] -0.026 | entospletinib 0.113

MYCBP (UniProt Q99417)
inactive: [1] 0.006 | vorinostat 0.113 | silmitasertib -0.015 | [2] -0.025 | entospletinib -0.075

NPLOC4 isoform 2 (UniProt Q8TAT6)
Chain of UniProt Q8TAT6 (Q8TAT6 whole entry, looked up): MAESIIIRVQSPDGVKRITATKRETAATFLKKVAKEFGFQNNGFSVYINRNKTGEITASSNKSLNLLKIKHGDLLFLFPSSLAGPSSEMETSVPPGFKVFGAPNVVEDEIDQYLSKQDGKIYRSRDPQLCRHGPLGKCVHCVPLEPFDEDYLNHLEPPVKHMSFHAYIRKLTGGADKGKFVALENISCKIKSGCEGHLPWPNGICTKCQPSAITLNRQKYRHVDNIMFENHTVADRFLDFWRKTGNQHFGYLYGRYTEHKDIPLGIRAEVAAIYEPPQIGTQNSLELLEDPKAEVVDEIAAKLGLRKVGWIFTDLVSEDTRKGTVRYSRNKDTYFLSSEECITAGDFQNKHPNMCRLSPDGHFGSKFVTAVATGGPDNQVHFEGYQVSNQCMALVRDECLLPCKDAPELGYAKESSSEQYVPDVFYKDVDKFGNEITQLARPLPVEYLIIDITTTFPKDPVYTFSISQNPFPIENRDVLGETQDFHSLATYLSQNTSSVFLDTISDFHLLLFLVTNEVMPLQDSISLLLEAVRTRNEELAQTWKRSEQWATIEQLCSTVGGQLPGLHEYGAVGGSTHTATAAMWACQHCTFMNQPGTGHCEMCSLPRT
inactive: [1] 0 | vorinostat 0.028 | silmitasertib -0.016 | [2] 0.018 | entospletinib 0.031

MTA3 (UniProt Q9BTC8)
active: vorinostat -0.278
inactive: [1] 0.021 | silmitasertib -0.017 | [2] -0.021 | entospletinib 0.012

OGFOD2 (UniProt Q6N063)
Chain of UniProt Q6N063 (Q6N063 whole entry, looked up): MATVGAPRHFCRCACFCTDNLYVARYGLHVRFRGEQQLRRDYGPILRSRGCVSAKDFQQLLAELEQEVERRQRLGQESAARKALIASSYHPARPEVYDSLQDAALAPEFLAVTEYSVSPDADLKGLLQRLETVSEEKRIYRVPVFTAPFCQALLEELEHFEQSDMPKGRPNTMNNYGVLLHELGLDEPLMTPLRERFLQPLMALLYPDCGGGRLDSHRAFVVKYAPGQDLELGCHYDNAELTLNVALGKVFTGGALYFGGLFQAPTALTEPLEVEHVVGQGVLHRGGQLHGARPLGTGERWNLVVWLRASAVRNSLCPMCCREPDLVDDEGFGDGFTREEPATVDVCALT
inactive: [1] 0.023 | vorinostat -0.075 | silmitasertib 0.038 | [2] 0.022 | entospletinib -0.001

PAGE2B (UniProt Q5JRK9)
active: vorinostat 0.474
inactive: [1] 0.057 | silmitasertib -0.001 | [2] 0.02 | entospletinib 0.017

NUP133 (UniProt Q8WUM0)
inactive: [1] 0.045 | vorinostat -0.195 | silmitasertib 0.052 | [2] 0.011 | entospletinib -0.033

NFATC2 (UniProt Q13469)
active: vorinostat -0.411
inactive: [1] 0.02 | silmitasertib 0.021 | [2] 0.044 | entospletinib -0.062

PARD3 (UniProt Q8TEW0)
Chain of UniProt Q8TEW0 (Q8TEW0 whole entry, looked up): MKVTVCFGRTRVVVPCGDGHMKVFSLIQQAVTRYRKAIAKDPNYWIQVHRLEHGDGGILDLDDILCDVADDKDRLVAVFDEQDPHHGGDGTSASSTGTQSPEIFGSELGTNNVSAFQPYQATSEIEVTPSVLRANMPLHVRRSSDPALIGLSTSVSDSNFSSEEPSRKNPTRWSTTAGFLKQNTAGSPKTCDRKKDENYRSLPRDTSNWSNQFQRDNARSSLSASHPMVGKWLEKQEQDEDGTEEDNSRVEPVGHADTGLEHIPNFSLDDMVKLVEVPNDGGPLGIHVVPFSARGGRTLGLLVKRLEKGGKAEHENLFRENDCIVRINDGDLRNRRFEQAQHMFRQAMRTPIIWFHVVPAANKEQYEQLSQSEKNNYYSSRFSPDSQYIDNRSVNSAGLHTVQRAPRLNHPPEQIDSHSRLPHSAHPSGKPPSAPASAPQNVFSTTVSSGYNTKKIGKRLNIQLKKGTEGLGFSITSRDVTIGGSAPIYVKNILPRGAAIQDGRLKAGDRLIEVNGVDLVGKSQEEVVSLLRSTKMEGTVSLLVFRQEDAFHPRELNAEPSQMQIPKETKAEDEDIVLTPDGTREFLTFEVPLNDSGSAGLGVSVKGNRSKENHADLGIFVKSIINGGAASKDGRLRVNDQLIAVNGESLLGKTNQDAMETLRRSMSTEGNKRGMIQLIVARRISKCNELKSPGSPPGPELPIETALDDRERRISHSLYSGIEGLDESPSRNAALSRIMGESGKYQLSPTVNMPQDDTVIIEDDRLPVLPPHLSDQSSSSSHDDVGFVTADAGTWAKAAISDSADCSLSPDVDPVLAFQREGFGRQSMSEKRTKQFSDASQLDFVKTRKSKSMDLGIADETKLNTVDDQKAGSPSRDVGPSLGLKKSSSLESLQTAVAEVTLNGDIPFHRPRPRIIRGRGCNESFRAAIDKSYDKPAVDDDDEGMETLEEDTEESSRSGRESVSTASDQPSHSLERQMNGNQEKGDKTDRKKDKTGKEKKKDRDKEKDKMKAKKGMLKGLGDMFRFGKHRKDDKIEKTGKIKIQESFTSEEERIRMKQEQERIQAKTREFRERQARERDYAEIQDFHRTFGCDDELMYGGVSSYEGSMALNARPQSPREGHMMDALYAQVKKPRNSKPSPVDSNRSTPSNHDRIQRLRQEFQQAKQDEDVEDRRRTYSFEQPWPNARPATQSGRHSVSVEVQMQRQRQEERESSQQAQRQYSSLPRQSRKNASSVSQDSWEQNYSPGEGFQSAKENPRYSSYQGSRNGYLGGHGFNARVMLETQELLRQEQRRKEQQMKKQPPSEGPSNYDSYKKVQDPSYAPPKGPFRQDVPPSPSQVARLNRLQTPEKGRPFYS
inactive: [1] -0.071 | vorinostat -0.314 | silmitasertib -0.118 | [2] -0.081 | entospletinib -0.003

PAK4 (UniProt O96013)
inactive: [1] -0.003 | vorinostat -0.458 | silmitasertib -0.038 | [2] 0.028 | entospletinib 0.05

NIT2 (UniProt Q9NQR4)
active: vorinostat 0.346
inactive: [1] -0.001 | silmitasertib -0.001 | [2] -0.007 | entospletinib 0.004

OAT (UniProt P04181)
inactive: [1] 0.053 | vorinostat 0.168 | silmitasertib -0.006 | [2] 0.042 | entospletinib 0.029

PAGE4 (UniProt O60829)
active: vorinostat -0.425
inactive: silmitasertib 0.06 | [2] -0.074 | entospletinib -0.054

NAA16 (UniProt Q6N069)
inactive: [1] 0.43 | entospletinib -0.018

NUDT5 (UniProt C9JYY9)
inactive: vorinostat -0.041 | silmitasertib 0.129 | entospletinib 0.01

NUDT4 (UniProt Q9NZJ9)
inactive: [1] -0.144 | vorinostat -0.162 | silmitasertib 0.028 | [2] 0.03 | entospletinib -0.01

NSA2 (UniProt O95478)
inactive: [1] 0.035 | vorinostat -0.073 | silmitasertib -0.042 | entospletinib 0.208

NEXN (UniProt Q0ZGT2)
Chain of UniProt Q0ZGT2 (Q0ZGT2 whole entry, looked up): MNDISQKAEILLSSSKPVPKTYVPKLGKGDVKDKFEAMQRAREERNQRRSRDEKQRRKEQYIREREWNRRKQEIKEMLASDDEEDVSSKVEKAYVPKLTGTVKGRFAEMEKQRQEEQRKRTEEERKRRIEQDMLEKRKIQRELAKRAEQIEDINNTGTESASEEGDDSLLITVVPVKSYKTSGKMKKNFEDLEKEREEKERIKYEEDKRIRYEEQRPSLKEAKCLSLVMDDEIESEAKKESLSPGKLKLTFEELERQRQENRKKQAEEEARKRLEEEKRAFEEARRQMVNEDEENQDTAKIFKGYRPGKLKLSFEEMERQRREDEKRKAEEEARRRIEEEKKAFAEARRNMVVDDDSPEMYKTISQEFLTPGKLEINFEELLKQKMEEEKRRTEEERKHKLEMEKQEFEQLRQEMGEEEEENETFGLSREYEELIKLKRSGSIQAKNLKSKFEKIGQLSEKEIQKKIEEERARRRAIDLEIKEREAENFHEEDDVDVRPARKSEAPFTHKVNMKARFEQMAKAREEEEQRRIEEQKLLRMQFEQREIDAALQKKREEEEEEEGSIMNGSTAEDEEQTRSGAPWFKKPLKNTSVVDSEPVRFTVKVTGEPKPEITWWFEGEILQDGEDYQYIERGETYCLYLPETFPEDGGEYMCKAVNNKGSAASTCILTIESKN
inactive: [1] 0.144 | vorinostat -0.335 | silmitasertib -0.038 | entospletinib 0.042

NR2F2 (UniProt P24468)
active: vorinostat -0.389
inactive: silmitasertib 0.176 | [2] 0.017
